GDH-TPI counter-1: counter-screen for M. tuberculosis FBA inhibitors: GDH-TPI coupled enzymes | GDH-TPI coupled enzyme counterscreen, NADH absorbance | inhibition, % at 4.8 µM | actives 1.2% (n = 360,000) | AID 588335; in the data active = inhibition above about 30%;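 also: 0% = DMSO wells and 100% = wells lacking the enzyme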
PrPC surface inh: reduces human prion protein on the cell surface. cell surface PrPC, TR-FRET read-out. actives 0.43% (n = 370,000). inhibition, % at 13.8 µM; in the data active = inhibition above about 24%; also: 0% = median of the test wells and 100% = reference compound wells
FBA Mtb inh: Mtb fructose-bisphosphate aldolase inhibition. AID 588726. purified M. tuberculosis FBA, fluorescence read-out. inhibition, % at 1 µM. actives 2.3% (n = 360,000). P9WQA3;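 also: 0% = vehicle and 100% = reference inhibitor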
TcdB GH inh: blocks C. difficile toxin B glycohydrolase activity | P18177 | TcdB glycohydrolase enzymatic assay, plate reader | inhibition, % at 9.99 µM | actives 0.24% (n = 350,000) | AID 652162; in the data active = inhibition above about 10%
Yp Topo-I inh: Y. pestis Topo-I inhibition via cleavage products | Y. pestis Topo-I cleavage product accumulation, plate reader | activity, % at 10 µM | actives 0.064% (n = 360,000) | AID 504884; in the data active = activity above about 50%, passing the limit was not always enough
Mtb FBA inh conf: confirmation of M. tuberculosis fructose-bisphosphate aldolase inhibitors; AID 651616; actives 78% (n = 5,600); inhibition, % at 1 µM; shares compounds with FBA Mtb inh; purified M. tuberculosis FBA, fluorescence read-out;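 also: 0% = vehicle wells and 100% = reference inhibitor wells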
GDH-TPI counter-2: GDH-TPI inhibition counter-screen for FBA inhibitors; shares compounds with FBA Mtb inh; GDH-TPI coupled enzyme counterscreen, fluorescence; inhibition, % at 1 µM; actives 81% (n = 5,600); in the data active = inhibition above about 10%
PrPC confirm: cell surface PrPC inhibition, TR-FRET confirmation | AID 743200 | inhibition, % at 13.8 µM | cell surface PrPC level | shares compounds with PrPC surface inh | actives 65% (n = 1,500); in the data active = inhibition above about 25%
LD9 tox: kills or reduces viability of LD9 cells in PrPc counter-screen | shares compounds with PrPC surface inh | LD9 cells cytotoxicity, luminescence viability | inhibition, % at 13.8 µM | actives 29% (n = 1,500); in the data active = inhibition above about 9.5%
An asterisk follows results filed as active; . = no result given; + = active, no number. A selection: hits, their analogues and other compounds. The true share with any hit is near 3.2%. Rule as the data show it, unless noted: active = inhibition above about 27%; inactive = the rest.

SMILES	GDH-TPI counter-1	PrPC surface inh	FBA Mtb inh	TcdB GH inh	Yp Topo-I inh	Mtb FBA inh conf	GDH-TPI counter-2	PrPC confirm	LD9 tox
O=C1NC(Cc2ccccc2)C(=O)Nc2ccc(Br)cc21 (configuration not stated)	0	25*	-1	0	12	.	.	18	-4
Cc1c2c(nc3c(C(=O)NC4CCCC4)cnn13)CCCC2	18	3	21	.	8	.	.	.	.
O=C(N/N=C/c1ccc([N+](=O)[O-])o1)C1CCCC1	12	-42	-2	-2	-4	.	.	.	.
CCOC(=O)C(C)Sc1nc(-c2cccs2)ccc1C#N (configuration not stated)	21	28*	41*	.	20	2	4	43*	-4
CCCOP(=O)(OCCC)c1nc(-c2ccccc2)oc1NCc1ccccc1	12	28*	57*	2	-11	1	-1	14	-6
N#Cc1c(C(F)(F)F)cc(-c2ccccc2)nc1SCCN1CCOCC1	1	-3	47*	4	7	-2	-5	.	.
COc1cccc2c(=O)c(C(=O)NCCc3ccccc3)c[nH]c12	10	25*	48*	3	6	63*	45*	12	-4
CCN1CCSc2ccc(C(=O)NCc3ccccc3F)cc21	12	5	87*	0	-12	+	+	.	.
O=c1oc(Nc2cccc(F)c2)nc2ccccc12	-2	-1	36*	.	-1	96*	79*	.	.
NS(=O)(=O)c1ccc(CCNC(=O)CSc2ccc3ccccc3c2)cc1	2	2	1	.	14	.	.	.	.
Cc1cccc(NC(=O)CSc2nnc(-c3ccncc3)n2CC2CCCO2)c1 (configuration not stated)	-2	60*	4	-13	0	.	.	4	-7
O=S(=O)(c1ccccc1)N(CC(F)(F)F)c1ccc(C(O)(C(F)(F)F)C(F)(F)F)cc1	-4	33*	-3	4	-9	.	.	14	-3
COC(=O)Cc1c(C)c2ccc(OCC(=O)N3CCC(C)CC3)c(C)c2oc1=O	19	28*	84*	-1	24	54*	50*	40*	4
COc1ccc(NC(=O)c2cc(S(=O)(=O)N(C)C)ccc2N2CCCC2)cc1Cl	8	24*	-1	-1	21	.	.	21	-6
COc1cc2cc(Br)cc(Br)c2nc1C	9	63*	-6	.	-2	.	.	89*	-3
CC(C)CC(=O)N1CCN(Cc2ccc(Cl)cc2)CC1	0	6	1	1	8	.	.	.	.
COc1cc(C(=O)Nc2scc(-c3ccc(C)cc3)c2C(=O)O)cc(OC)c1OC	11	60*	4	9	6	.	.	69*	-5
O=C(Nc1ccc(Br)c2ccccc12)c1ccc2ccccc2c1O	12	35*	31*	1	-23	-34	-29	64*	21*
C[C@@H]1CN([C@@H](C)CO)C(=O)c2cccc(NC(=O)C3CCOCC3)c2O[C@H]1CN(C)S(=O)(=O)c1cccs1	.	.	.	0	.	.	.	.	.
O=C(NCc1ccccn1)c1coc(=O)c(Br)c1	12	27*	78*	.	0	-4	-6	-2	0
CO[C@@H]1CC[C@H]2CCN(C)C(=O)CCCN(C)C(=O)c3cccc(C#N)c3OC[C@@H]1O2	.	.	.	-1	.	.	.	.	.
O=C(Cc1ccccn1)N1[C@@H](CO)[C@@H]2c3ccccc3NC[C@@H]21	.	.	.	0	.	.	.	.	.
Cc1nn(CCO)c2nc(-c3cccs3)cc(C(F)(F)F)c12	24	-8	100*	1	-3	180*	168*	.	.
CCOCCCn1c(=N)c(C(=O)NCc2ccc3c(c2)OCO3)cc2c(=O)n3cccc(C)c3nc21	10	.	6	3	16	.	.	.	.
C[C@@H]1CN([C@@H](C)CO)S(=O)(=O)c2ccc(C#C[C@@H](C)O)cc2O[C@H]1CN(C)C(=O)C1CCCCC1	.	.	.	1	.	.	.	.	.
SMILES	GDH-TPI counter-1	PrPC surface inh	FBA Mtb inh	TcdB GH inh	Yp Topo-I inh	Mtb FBA inh conf	GDH-TPI counter-2	PrPC confirm	LD9 tox
Cc1ccc(-c2nc3cc(NC(=O)C(C)C)ccc3o2)cc1C	18	4	45*	.	-7	50*	35*	.	.
Cc1ccccc1C(=O)N1CCN(c2ccc(NC(=O)c3ccc4c(c3)OCO4)cc2)CC1	9	34*	-1	1	15	.	.	30*	13*
COc1ccc(CCNC(=O)c2cc3c(=O)n4cccc(C)c4nc3n(CC3CCCO3)c2=N)cc1 (configuration not stated)	5	-30	20	0	0	.	.	.	.
O=C(COC(=O)C1COc2ccccc2O1)c1ccc(F)cc1 (configuration not stated)	4	-7	2	0	3	.	.	.	.
O=C(c1cccs1)N1CCN(c2ccc([N+](=O)[O-])cc2F)CC1	7	-31	-3	1	3	.	.	.	.
Nc1ccc2c(c1)C(=O)C(=O)c1ccccc1-2	1	64*	-4	.	-24	.	.	61*	99*
CO[C@H]1CN(C)C(=O)c2ccc(NS(C)(=O)=O)cc2OC[C@@H](C)N(CCC(F)(F)F)C[C@H]1C	.	.	.	0	.	.	.	.	.
COc1ccc(S(=O)(=O)N(C)C[C@H]2OCCCC[C@@H](C)Oc3ccc(NC(=O)Nc4c(C)noc4C)cc3C(=O)N([C@@H](C)CO)C[C@@H]2C)cc1	.	.	.	0	.	.	.	.	.
CCOC(=O)c1sc(C)c2c1NC(C)(c1cccs1)NC2=O (configuration not stated)	10	36*	35*	.	3	147*	109*	34*	-5
CN1OC(Cn2cc(C#N)c(=O)n(C)c2=O)CC1c1ccccc1 (configuration not stated)	1	25*	7	0	0	.	.	4	1
CN1C[C@H]2[C@@H](c3ccccc31)[C@H](CO)N2C(=O)C1CC1	.	.	.	0	.	.	.	.	.
CCC(C)Sc1cccc(-c2nc3ccc(Cl)cn3c2NCc2ccccc2)c1 (configuration not stated)	18	.	23	.	24	.	.	.	.
O=C(O)C(=Cc1cc2c(cc1[N+](=O)[O-])OCO2)c1cc2c(cc1Br)OCO2	15	-8	-1	-1	5	.	.	.	.
CC(=O)c1cnc(Nc2cccc(Cl)c2Cl)s1	19	26*	1	3	-4	.	.	18	-7
Cc1ccc(Nc2c(-c3ccccn3)nc3cccc(C)n23)cc1	14	30*	3	2	15	.	.	18	40*
CCOc1cc(C2Nc3ccccc3C(=O)N2c2ccccc2)c(Br)cc1OCC(=O)O (configuration not stated)	9	93*	39*	.	4	105*	84*	63*	-4
COc1ccc(NC(=O)N(C)C[C@H]2Oc3ccc(NC(=O)Cc4cn(C)c5ccccc45)cc3C(=O)N([C@H](C)CO)C[C@@H]2C)cc1	.	.	.	0	.	.	.	.	.

Screens (PubChem BioAssay)
